For 1 compound, fluorescent cell count results are on record in PubChem BioAssay AID493065 (National Center for Advancing Translational Sciences (NCATS), 2011).

The experiment can be described thus: Parental Cell Counter Screen Assay for Epigenetic Modulators: Hit Validation. The following applies: mouse c127i parental cells, 30 h, stronger effect = higher value, concentration not given here. An excerpt:
NIH Molecular Libraries Screening Centers Network [MLSCN] NIH Chemical Genomics Center [NCGC] MLSCN Grant: 1 X01 MH079860-01 Assay Provider: Elisabeth D. Martinez, University of Texas SW Medical Center NCGC Assay Overview: This assay is a counter screen for the Locus Derepression (LDR) assay (PubChem AID 1865). The LDR assay detects the derepression of a GFP reporter that is stably integrated in a region of the genome of murine c127i mammary cells that is presumably silenced. Compounds that cause derepression of the locus to express GFP are identified by enumerating GFP positive cells using a laser-scanning microplate cytometer. […] Compounds active in the parental c127i cells are likely fluorescent.
NCGC Assay Protocol Summary: Three hundred cells in 5 uL per well were dispensed into black, clear-bottom 1536-well plates. Twenty-three nL compound was transferred to the assay plate and cells were incubated 30 hours at 37 C. Medium was removed, cells were washed two times with PBS, and fluorescent cells were enumerated as objects between the sizes of 20 to 120 um width and depth using a laser-scanning microplate imager (Acumen Explorer Ex3, TTP Labtech). For further details, see Johnson, RL, Huang, W, Jadhav, A, Austin, CP, Inglese, J, Martinez, ED (2008). A quantitative high-throughput screen identifies potential epigenetic modulators of gene expression. Anal Biochem 375: 237-48.
For orientation: A counterscreen serves to expose hits that act by an unwanted route or on another target.

The other results are listed elsewhere or left out. Results filed as inconclusive are left out. Values without a mark were called inactive. Calls follow the shape of the dose curve; as a rule, active = well fitted activation curve with a large enough effect; inconclusive = small, poorly fitted or top-dose-only effect; inactive = flat fitted curve, though single readings scatter.

For `O=C1NC(=O)N(CCc2ccc(F)cc2)C(=O)/C1=C/C=C/c1ccccc1`, the fluorescent cell count is 3%.
